# Laboratory results: PubChem BioAssay (Tox21)
# Unmarked numbers belong to inactive results. Inconclusive results are not listed. A call without a number means that no potency is given here. The source made the active and inactive calls. Unless noted, calls follow the shape of the dose curve; as a rule, active = well fitted curve in the direction sought with a large enough effect in the repeat runs; inconclusive = weak or mixed curves; inactive = no such curve, though single readings can be large; an effect the other way counts as inactive or inconclusive.
# Tests used:
# [1] = qHTS assay for small molecules that induce genotoxicity in human embryonic kidney cells expressing luciferase-tagged ATAD5 (AID 651632); also: nearly all actives have a fitted effect of over 15% in size
# Procedure, shortened: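 DMSO vehicle served as the control. HEK293T reporter cells, 16 hr at 37C, then 30 min Amplite at room temperature; ATAD5 induction is measured as luciferase activity.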
# [2] = qHTS assay for small molecules that induce genotoxicity in human embryonic kidney cells expressing luciferase-tagged ATAD5 - cell viability (AID 651634; calls by dose curve; also: nearly all actives have a fitted effect of over 25% in size)
# Procedure, shortened: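 Here HEK293T cells with the ATAD5 luciferase reporter are incubated with test compounds for 15.5 hr, and cytotoxicity is then gauged by measuring protease activity in live cells using fluorescence.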
# [3] = qHTS assay for small molecule disruptors of the mitochondrial membrane potential - cell viability (AID 720634; calls by dose curve;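 also: human HepG2 liver cancer cells; series mostly up to about 83 µM; nearly all actives have a fitted effect of over 20% in size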)
# Procedure, shortened: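 Viability of HepG2 cells is scored from ATP content by luminescence; cells are exposed to compound for 1 hr at 37 C and 5% CO2, then dosed with m-MPI dye before the CellTiter-Glo reagent.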
# [4] = qHTS assay to test for compound auto fluorescence at 590 nm (red) in HepG2 cells (AID 720674)
# Procedure, shortened: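 Rose Bengal sodium served as the red fluorophore standard. HepG2 monolayers (overnight attachment, MEM with 10% FBS) were exposed to test compounds for 1 hr at 37 C and read at Ex 540/Em 590 nm.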
# [5] = qHTS assay to test for compound auto fluorescence at 535 nm (green) in HepG2 cells (AID 720675)
# [6] = qHTS assay to test for compound auto fluorescence at 460 nm (blue) in HEK293 cells (AID 720678)
# Procedure, shortened: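 Blue read-out at excitation 405 nm and emission 460 nm follows overnight compound exposure of HEK293 cells at 37C in 5% CO2. Activity is given as auto fluorescence equivalency to triamterene.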
# [7] = qHTS assay to test for compound auto fluorescence at 590 nm (red) in HEK293 cells (AID 720679)
# Procedure, shortened: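 Red channel, Ex/Em 540/590nm; signal expressed as equivalency to Rose Bengal sodium. HEK293, 2,000 cells/well, 10% dialyzed FBS; 23 nL compound pinned after 4-5 hr attachment; overnight 37C/5% CO2 before reading.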
# [8] = qHTS assay to test for compound auto fluorescence at 535 nm (green) in HEK293 cells (AID 720680)
# [9] = qHTS assay to test for compound auto fluorescence at 460 nm (blue) in HEK293 cell free culture (AID 720681)
# Procedure, shortened: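 Test compounds were pinned into cell-free culture medium (DMEM with 10% FBS) and fluorescence was read directly at Ex/Em 405/460 nm. Signals were expressed as fluorescence equivalents of triamterene, with DMSO vehicle as control.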
# [10] = qHTS assay to test for compound auto fluorescence at 535 nm (green) in HEK293 cell free culture (AID 720682)
# Procedure, shortened: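 Compounds were pin-transferred into cell-free DMEM with 10% FBS, and green fluorescence was read at excitation 485 nm and emission 535 nm. Intensities were expressed as fluorescein-equivalent values.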
# [11] = qHTS assay to test for compound auto fluorescence at 590 nm (red) in HEK293 cell free culture (AID 720683)
# Procedure, shortened: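 Tox21 10K library compounds were pinned into cell-free DMEM with 10% FBS and fluorescence was read at excitation 540 nm. Activity is expressed as Rose Bengal sodium equivalency.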
# [12] = qHTS assay to test for compound auto fluorescence at 590 nm (red) in HepG2 cell free culture (AID 720684)
# Procedure, shortened: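 Readout: intrinsic compound fluorescence at 590 nm emission after 540 nm excitation, scaled to Rose Bengal sodium. Matrix was cell-free MEM with 10% FBS; DMSO vehicle wells served as control.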
# [13] = qHTS assay to test for compound auto fluorescence at 460 nm (blue) in HepG2 cell free culture (AID 720685)
# Procedure, shortened: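 Cell-free plates of MEM plus 10% FBS received 23 nL compound or DMSO vehicle; blue-channel (405/460 nm) intensity scored against triamterene as reference fluorophore.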
# [14] = qHTS assay to test for compound auto fluorescence at 535 nm (green) in HepG2 cell free culture (AID 720686)
# [15] = qHTS assay to test for compound auto fluorescence at 460 nm (blue) in HepG2 cells (AID 720687)
# Procedure, shortened: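 Cells (2,000/well in MEM with 10% FBS) attached overnight at 37 C, then were exposed to compound or DMSO for 1 hr at 37 C, 5% CO2. Fluorescence read at Ex/Em 405/460 nm, expressed as triamterene-equivalent signal.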
# [16] = qHTS assay for small molecule agonists of the p53 signaling pathway - cell viability (AID 651633; calls by dose curve; also: nearly all actives have a fitted effect of over 30% in size; also: potency is read from the fitted curve at half-maximal effect)
# Procedure, shortened: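 p53RE-bla cells, seeded at 4,000 per well and rested 5 h at 37 C/5% CO2, received compounds in DMSO for 16 h at 37 C. CellTiter-Glo was then added, and luminescence was read after 30 min at room temperature to gauge cytotoxicity.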
# [17] = qHTS assay for small molecule disruptors of the mitochondrial membrane potential (AID 720635); also: potency is read from the fitted curve at half-maximal effect
# Procedure, shortened: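 HepG2 cells (2,000/well) attached overnight at 37C, then took compound for 1 hr at 37C, 5% CO2. Mito-MPS dye was added for 30 min; fluorescence was read at 490/535 nm (monomers) and 540/590 nm (aggregates).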
# [18] = target: Glucocorticoid receptor (Homo sapiens) (UniProt P04150); test: qHTS assay to identify small molecule agonists of the glucocorticoid receptor (GR) signaling pathway (AID 720691; active = well fitted activation curve with a large enough effect in the signal ratio in the repeat runs, not every such curve was filed as active; the % refers to the signal ratio)
# Procedure, shortened: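 Compounds in DMSO, alongside positive controls, were added to GR-bla HeLa reporter cells and incubated 18 h at 37 C; GRE-driven beta-lactamase was detected by fluorescence after 2 h with FRET substrate at room temperature.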
# [19] = target: Glucocorticoid receptor (Homo sapiens) (UniProt P04150); test: qHTS assay to identify small molecule antagonists of the glucocorticoid receptor (GR) signaling pathway (AID 720692; active = well fitted inhibition curve with a large enough effect in the signal ratio in the repeat runs, not every such curve was filed as active; the % refers to the signal ratio)
# Procedure, shortened: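 In a 1536-well cell format, compounds were added 4 h after seeding GR-bla HeLa cells, together with dexamethasone at 5 nM final; reporter activity was measured by FRET-substrate fluorescence following 18 h at 37 C.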
# Sequence of Glucocorticoid receptor (Homo sapiens) (P04150 whole entry, looked up): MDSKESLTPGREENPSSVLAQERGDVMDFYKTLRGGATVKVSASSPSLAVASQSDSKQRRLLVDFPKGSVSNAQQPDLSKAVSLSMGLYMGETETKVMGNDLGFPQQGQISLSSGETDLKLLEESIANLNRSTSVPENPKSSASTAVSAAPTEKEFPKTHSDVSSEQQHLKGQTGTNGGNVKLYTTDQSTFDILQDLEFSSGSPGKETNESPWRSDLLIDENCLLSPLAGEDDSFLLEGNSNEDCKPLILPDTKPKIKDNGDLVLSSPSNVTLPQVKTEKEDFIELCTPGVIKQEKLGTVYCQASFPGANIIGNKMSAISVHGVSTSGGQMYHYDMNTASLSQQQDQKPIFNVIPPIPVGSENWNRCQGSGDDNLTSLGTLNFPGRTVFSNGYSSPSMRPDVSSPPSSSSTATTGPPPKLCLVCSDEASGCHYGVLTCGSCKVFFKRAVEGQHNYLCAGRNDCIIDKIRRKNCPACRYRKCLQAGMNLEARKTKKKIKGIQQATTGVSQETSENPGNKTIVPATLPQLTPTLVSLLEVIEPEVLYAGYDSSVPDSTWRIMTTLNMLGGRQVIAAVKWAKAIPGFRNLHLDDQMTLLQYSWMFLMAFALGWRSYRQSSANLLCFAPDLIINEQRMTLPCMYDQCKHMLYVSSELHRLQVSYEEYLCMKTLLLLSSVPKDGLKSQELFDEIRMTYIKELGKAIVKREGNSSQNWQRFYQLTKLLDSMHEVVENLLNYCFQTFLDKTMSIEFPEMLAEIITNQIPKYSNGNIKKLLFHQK
compound,measurement,setting,value
CCCCCCCCCCCSCC(=O)O,Potency,[1],inactive
same,Potency,[2],inactive
same,outcome,[3],inactive
same,outcome,[4],inactive
same,outcome,[5],inactive
same,Potency,[6],inactive
same,outcome,[7],inactive
same,outcome,[8],inactive
same,Potency,[9],inactive
same,outcome,[10],inactive
same,outcome,[11],inactive
same,outcome,[12],inactive
same,Potency,[13],inactive
same,outcome,[14],inactive
same,Potency,[15],inactive
O=C(/C=C/c1ccc([N+](=O)[O-])cc1)c1ccccc1,Potency,[16],68.7 µM (active)
same,Potency,[2],inactive
same,outcome,[3],inactive
same,Potency,[17],30.7 µM (active)
same,outcome,[4],inactive
same,outcome,[5],inactive
same,Potency,[6],inactive
same,outcome,[7],inactive
same,outcome,[8],inactive
same,Potency,[9],inactive
same,outcome,[10],inactive
same,outcome,[11],inactive
same,outcome,[12],inactive
same,Potency,[13],inactive
same,outcome,[14],inactive
same,Potency,[15],inactive
same,Potency,[18],inactive
Cc1ccc(S(=O)(=O)NC(=O)NC2CCCCC2)cc1,Potency,[1],inactive
same,Potency,[16],inactive
same,outcome,[3],inactive
same,Potency,[17],inactive
same,outcome,[4],inactive
same,Potency,[6],inactive
same,outcome,[7],inactive
same,outcome,[8],inactive
same,Potency,[9],inactive
same,outcome,[10],inactive
same,outcome,[11],inactive
same,outcome,[12],inactive
same,Potency,[13],inactive
same,outcome,[14],inactive
same,Potency,[15],inactive
same,Potency,[18],inactive
same,Potency,[19],inactive
Cc1ccccc1S(N)(=O)=O,Potency,[16],inactive
same,Potency,[2],inactive
same,outcome,[3],inactive
same,outcome,[4],inactive
same,outcome,[5],inactive
same,Potency,[6],inactive
same,outcome,[7],inactive
same,outcome,[8],inactive
same,Potency,[9],inactive
same,outcome,[10],inactive
same,outcome,[11],inactive
same,outcome,[12],inactive
same,Potency,[13],inactive
same,outcome,[14],inactive
same,Potency,[15],inactive
same,Potency,[18],inactive
same,Potency,[19],inactive
CC(C(=O)O)c1ccc(C(=O)c2cccs2)cc1 (stereo not drawn),Potency,[1],inactive
same,Potency,[16],inactive
same,outcome,[3],inactive
same,"fluorescence, relative to Rose Bengal",[4],0.487% [at 18.6 µM]
same,"fluorescence, % of fluorescein control",[5],-0.0382% [at 18.6 µM]
same,"fluorescence, % of triamterene",[6],-0.243% [at 18.6 µM]
same,"fluorescence, % of fluorescent control",[7],0.162% [at 18.6 µM]
same,"fluorescence, % of fluorescein",[8],0.0235% [at 18.6 µM]
same,"fluorescence, % of fluorescent control",[9],-0.0817% [at 18.6 µM]
same,activity change,[10],-0.0028% [at 18.6 µM]
same,"fluorescence, % of fluorescent control",[11],-0.0893% [at 18.6 µM]
same,"fluorescence, % of Rose Bengal",[12],-0.362% [at 18.6 µM]
same,"fluorescence, % of fluorescent control",[13],-0.005% [at 18.6 µM]
same,"fluorescence, % of fluorescein control",[14],-0.0792% [at 18.6 µM]
same,"fluorescence, % of fluorescent control",[15],0.0525% [at 18.6 µM]
same,Potency,[18],inactive
same,Potency,[19],inactive
